Screening data deposited in PubChem by National Center for Advancing Translational Sciences (NCATS).
In the library only some 12% were active in any assay of this set; here they are far more common.
Gal4-VP16 FLuc – Gal4-VP16 reporter inhibition counter-screen. AID 2546. Drosophila S2 Gal4-VP16 UAS-luciferase, luminescence, 20 h. 310,000 tested, 3.5% active. Potency, µM (highest dose often 53.6 µM), for the others: at the top dose activity, negative = inhibition, actives largely listed as inhibitors;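 note: Gal4-VP16 expression switched on by copper sulfate through the metallothionein promoter; nearly all actives have a fitted effect of over 50% in size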
RORgamma inh – inhibitors of mouse ROR gamma transcriptional activity | AID 2551 | P51450 | Drosophila S2 Gal4-RORgamma UAS-luciferase reporter, 20 h | Potency, µM (doses to about 53.6 µM), inactives show top-dose activity change, negative = inhibition, most hits filed as inhibitors | 310,000 tested, 5.4% active; note: nearly all actives have a fitted effect of over 60% in size
Target sequence (P51450 whole entry, looked up, the tested form may be a part): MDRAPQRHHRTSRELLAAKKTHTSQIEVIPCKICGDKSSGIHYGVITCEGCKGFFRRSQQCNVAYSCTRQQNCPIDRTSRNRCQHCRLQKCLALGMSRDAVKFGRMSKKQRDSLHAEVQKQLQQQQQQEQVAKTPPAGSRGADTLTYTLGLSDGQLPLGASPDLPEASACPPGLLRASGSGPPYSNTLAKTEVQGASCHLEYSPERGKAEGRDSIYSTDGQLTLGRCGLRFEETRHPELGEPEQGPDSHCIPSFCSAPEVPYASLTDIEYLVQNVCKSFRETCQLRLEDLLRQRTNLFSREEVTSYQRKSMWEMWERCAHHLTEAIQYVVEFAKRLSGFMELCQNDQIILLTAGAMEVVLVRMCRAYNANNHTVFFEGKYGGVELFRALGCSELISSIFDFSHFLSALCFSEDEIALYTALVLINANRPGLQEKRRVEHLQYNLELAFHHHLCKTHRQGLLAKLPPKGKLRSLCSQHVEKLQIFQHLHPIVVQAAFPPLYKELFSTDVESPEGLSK
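In this cell-based reporter format, copper sulfate (700 uM final) drives Gal4–ROR gamma fusion expression from a metallothionein promoter in Drosophila Schneider cells; compounds preincubated 1 hr, reporter read after 20 hr at ambient temperature.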
ALDH1A1 block – ALDH1A1 (human) enzyme inhibition. 220,000 tested, 7.3% active. Purified ALDH1A1, NADH fluorescence, propionaldehyde substrate. P00352. Potency, µM (top dose mostly 75.3 µM), without a hit: at the highest dose activity, negative = inhibition, hits mostly inhibitors. AID 1030; active = well fitted inhibition curve with a large enough effect, not every such curve was filed as active; inconclusive = small, poorly fitted or top-dose-only effect, or another doubt; inactive = no such curve, though single readings can be large or run the other way;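 note: plate controls were no enzyme wells and a reference inhibitor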
Sfp PPTase inh – inhibitors of Bacillus subtilis Sfp phosphopantetheinyl transferase | Q9F4F7 | Biochemical Sfp PPTase activity, qHTS | Potency, µM, inactives show largest response in the series, negative = inhibition, most hits filed as inhibitors | 310,000 tested, 3.5% active | AID 1490;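 note: the enzyme is Sfp with the accession as filed and its product quenches rhodamine fluorescence; 0% = enzyme reaction without inhibitor and -100% = no enzyme wells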
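After 15 min at room temperature with compound, 15 nM Sfp received 5 uM rhodamine-CoA plus 12.5 uM BHQ-2-ybbR (50 mM Hepes pH 7.6, 10 mM MgCl2). Rate came from the fluorescence difference over 30 min, ex 525/em 598 nm.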
PLK1 PBD block – blocks phosphopeptide binding to human PLK1 polo-box domain; P53350; Plk1 PBD binding of FITC phosphopeptide, fluorescence polarization; Potency, µM, for inactives: max response, negative = inhibition, usual class: inhibitors; 360,000 tested, 2.8% active; note: series mostly up to about 57 µM; nearly all actives have a fitted effect of over 65% in size
The depositor's hits bear a star; ? = inconclusive; / = no result shown; [ ] = another dose, or the depositor's remark. Unless noted, calls come from the whole dose curve; as a rule, active = well fitted curve in the direction sought with a large enough effect; inconclusive = small, poorly fitted or top-dose-only effect, or another doubt; inactive = no such curve, though single readings can be large; an effect the other way counts as inactive or inconclusive. Unless noted, % is set by controls: 0 for no effect and ±100 for the full control effect; potency is the fitted concentration of half-maximal effect.

SMILES	Gal4-VP16 FLuc	RORgamma inh	ALDH1A1 block	Sfp PPTase inh	PLK1 PBD block
C=CC(=O)OCC(CO)(COC(=O)C=C)COC(=O)C=C	5.6µM*	4.5µM*	0.4µM*	/	/
O=C(c1ccc2c(c1)OCO2)C1CCCN(Cc2ccccn2)C1 (stereo not drawn)	?	3.2µM*	-12%	1%	6%
O=C1NC(=O)N(c2cccc(F)c2)C(=O)/C1=C/c1ccc(N2CCOCC2)cc1	2%	1%	5µM*	32µM*	12µM*
COC(=O)CCCc1[se]c2ccccc2c1I	-3%	42%	32µM*	-28%	/
COc1cc2c(cc1OC)[C@@]13CCN4CC5=CCOC6CC(=O)N2C1[C@H]6[C@@H]5C[C@@H]43 (stereo partly drawn)	4%	-2%	11%	18%	/
CCC(C(N)=O)N1CCCC1=O (stereo not drawn)	-8%	-10%	/	-1%	/
CC(=NCCO)c1c(O)n(C2CCCCC2)c(=O)[nH]c1=O	-17%	18%	?	12%	0%
Cc1ccc(-c2cn3c(=S)[nH]nc3s2)cc1	?	2.8µM*	?	35µM*	-26%
CCC1/C=C/C=CCC(C)C(O)[C@@](C)(O)C(=O)C(C)C(O)C(C)C(=O)C(C)C(O)C(C)C=CC(=O)O[C@H]2C(C)C(CC1)O[C@]1(CCC(C)C(CC(C)O)O1)C2C (stereo partly drawn)	50µM*	0.0006µM*	13%	-4%	/
COc1cc(CNC(=O)CCCC/C=C\C(C)C)ccc1O	-10%	22%	3.5µM*	16%	/
O=C(O)c1ccc[nH]c1=S	-5%	-7%	/	8.9µM*	?
O=c1c2ccccc2sn1-c1ccc(Cl)cc1	/	/	/	/	3µM*
O=C(CSC1c2ccccc2-c2ccccc21)N/N=C/c1ccccc1C(=O)O	-3%	10%	1%	16%	?
COCCN1C(=O)NC(=O)/C(=C\c2ccc(Br)cc2)C1=O	-1%	-13%	?	50µM*	5.3µM*
C[C@]12CCC3C(CC[C@]4(O)CC(O)CC[C@@]34C=O)[C@]1(O)CCC2C1=CC(=O)OC1 (stereo partly drawn)	-17%	0%	3%	19%	/
Cn1cc(/C=C2\C(=O)NC(=O)N(c3ccccc3)C2=O)c2ccccc21	-3%	-4%	/	-15%	-13%
CC1(C)N(O)C2CCCCC2N1O (stereo not drawn)	?	16µM*	?	56µM*	-2%
CC/C(CC(c1ccccc1)c1c(O)c2ccccc2oc1=O)=N\NC(N)=S (stereo not drawn)	?	10µM*	?	?	-8%
COC(=O)COc1ccc(C[C@@H](C)NC[C@H](O)c2cccc(Cl)c2)cc1	-7%	-13%	/	-6%	/
CCOc1ccc(N2C(=O)/C(=C/c3ccc(C)o3)C(=O)NC2=S)cc1	-5%	1%[1.91 µM]	/	22µM*	4.7µM*
O=C(N/N=C\C1C(=O)NC(=S)N(c2ccccc2)C1=O)c1ccc(O)cc1 (stereo not drawn)	2.5µM*	1.4µM*	10µM*	-7%	-24%
COc1ccc(-n2c(O)c(C(C)=NCC3CCCO3)c(=O)[nH]c2=O)cc1 (stereo not drawn)	-10%	-9%	/	-1%	-1%
CCN1C(=O)N(CC)C(=O)C2(Cc3ccccc3N3CCN(c4ccccc4)CC32)C1=O (stereo not drawn)	20%	39%	/	71µM*	-15%
Cc1cc(C)cc(C(=O)OC2C[C@H]3CC[C@@H](C2)N3C)c1 (stereo partly drawn)	3%	-9%	6%	0%	/
Nc1ccc([N+](=O)[O-])cc1N	-5%	7%	-1%	/	/
S=C1Nc2ccccc2Sc2ccccc21	5µM*	2µM*	10µM*	?	27µM*
COc1cc(N2CCOCC2)ccc1C=C1C(=O)NC(=O)NC1=O	?	-2%	13µM*	56µM*	-9%
O=C(Cc1cc(=O)[nH][nH]1)N/N=C/c1ccccc1Cl	5%	-12%	12%	-5%	27µM*
CO[C@H]1[C@@H](O)CC(OC2[C@@H](O)CC(OC3[C@@H](O)C[C@H](OC4CC[C@@]5(C)C(CCC6C5CC(O)[C@]5(C)[C@H](C7=CC(=O)OC7)CCC65O)C4)O[C@@H]3C)O[C@@H]2C)O[C@@H]1C (stereo partly drawn)	-2%	2.5µM*	/	-7%	/
